In the library only some 6.5% were active in any assay of this set; here they are far more common.
Spn MK inh – S. pneumoniae mevalonate kinase inhibition; purified MK, PK/LDH-coupled NADH absorbance 340 nm; inhibition, % at 10 µM; 65,000 compounds, 0.48% hits;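 active means ranked among the strongest by inhibition in the single 10 µM screen, a fixed top-ranked set picked for dose follow-up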
NADH coupling – inhibition of NAD/NADH coupling enzymes, library profiling. coupled PK/LDH NADH assays, four targets. IC50, µM (highest dose often 10 µM). 65,000 compounds, 0.02% hits. AID 774;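 active means single-dose screening hits from any of four coupled enzyme assays that gave an IC50 when retested across doses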;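 further: the DPM-DC format reads NADH fluorescence rather than 340 nm absorbance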
Abs 340nm – compound absorbs light at 340 nm. AID 708. fold change at 10 µM. 65,000 tested, under 10 active. compound absorbance at 340 nm, fold over control;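 active means at 10 µM dose, initial 340 nm absorbance at least 2 fold that of control wells; inactive means change under 2 fold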;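 further: initial absorbance extrapolated from kinetic A340 decline of NADH oxidation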
DPM-DC inhibit – blocks S. pneumoniae diphosphomevalonate decarboxylase | AID 556 | purified DPM-DC, PK/LDH coupled NADH fluorescence | calls only at 10 µM | 65,000 compounds, 0.49% hits;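 active means the 320 compounds with the highest percent inhibition in the single-dose primary screen, excluding strongly autofluorescent ones, cut at about 32% in these data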;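 further: kinetic rate of NADH fluorescence loss reporting ADP formed by the decarboxylase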
Fluor 339 460 – intrinsic fluorescence of library compounds, ex339/em460 – biochemical, MLSMR library, data from DPM-DC assay, artefact control, profiling panel; compound autofluorescence, ex339/em460 nm, NADH buffer; stronger effect = higher value; 1 = no-compound wells, NADH background; fluorescence fold increase at 10 µM; 65,000 compounds, 5.5% hits; AID 709;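 active means at 10 µM, mean starting fluorescence two-fold or more over control wells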;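 further: signal is the first read of a kinetic run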
PMK inhibit – inhibitors of Streptococcus pneumoniae phosphomevalonate kinase; inhibition, % at 10 µM; purified PMK, PK/LDH-coupled NADH absorbance 340 nm; AID 539; 65,000 compounds, 0.49% hits;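 active means top-ranked compounds by inhibition in the single 10 µM screen, taking a fixed number of the strongest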
Large screens that a line does not name were inactive.

Cc1cc(NCCCCO)n2c(nc3ccccc32)c1C#N	Fluor 339 460 3.6 (not shown: DPM-DC inhibit)
CCOC(=O)c1[nH]c2ccc(F)cc2c1NC(=O)CN1CCc2cc(OC)c(OC)cc2C1	none
COc1ccc(-c2c(C)oc3cc(O)cc(O)c3c2=O)cc1OC	none
N#Cc1nc(Cc2cccc3ccccc23)oc1N1CCCCC1	none
CCOC(=O)N1CCN(Cc2nc(N)nc(Nc3ccc(Oc4ccccc4)cc3)n2)CC1	none
Oc1ccc(-c2nc3ncccn3c2Nc2ccc3c(c2)OCCO3)cc1	none
COC(=O)c1ccc(Nc2ncnc3c2cnn3-c2cccc(C)c2)cc1	Fluor 339 460 2.15 (not shown: DPM-DC inhibit)
COCCn1c(-c2ccco2)nc2nc3ccccc3nc21	Fluor 339 460 3 (not shown: DPM-DC inhibit)
S=c1[nH]nc(-c2ccncc2)n1Cc1ccccc1	none
COCC(=O)NCCNc1nc2ccc(C)cc2cc1C	Fluor 339 460 3.5 (not shown: DPM-DC inhibit)
O=c1oc2c(CN3CCOCC3)c(O)c(Cl)cc2c2c1CCCC2	Fluor 339 460 3.8 (not shown: DPM-DC inhibit)
Cc1cc2n(n1)C(c1c[nH]c3ccccc13)Nc1ccccc1-2 (centres undefined)	Fluor 339 460 2.4
O=C(Nc1cccnc1)c1coc(=O)c2ccccc12	none
Cc1ccc2nc(-c3ccc(S(=O)(=O)N4CCOCC4)cc3)cn2c1	Fluor 339 460 3 (not shown: DPM-DC inhibit)
COc1ccccc1C1C=C(c2ccc(Cl)cc2)Nc2nc(NS(C)(=O)=O)nn21 (centres undefined)	Fluor 339 460 4 (not shown: DPM-DC inhibit)
O=C(Nc1nc2nc(-c3ccccc3)cc(-c3ccccc3)n2n1)c1ccco1	Fluor 339 460 4 (not shown: DPM-DC inhibit)
CCCCn1c(=NC(=O)c2ccc3c(c2)OCO3)c(C#N)cc2c(=O)n3cccc(C)c3nc21	Fluor 339 460 2.3
CCCCc1nc(NCC2CCCO2)c(C#N)c2c1COC(C)(C)C2 (centres undefined)	Fluor 339 460 2.4 (not shown: DPM-DC inhibit)
CCOC(=O)c1cc2c(=O)n3ccccc3nc2n(CCOC)c1=NC(=O)c1ccncc1	Fluor 339 460 2.21 (not shown: DPM-DC inhibit)
CC(C)CNC(=O)c1c(N)n(/N=C/c2cccnc2)c2nc3ccccc3nc12	Fluor 339 460 2.3 (not shown: DPM-DC inhibit)
CN1CCN(S(=O)(=O)c2ccc(Sc3nnc(-c4cccs4)n3-c3ccccc3)nc2)CC1	none
CCCCCOc1ccc(C2C(C(C)=O)=C(C)Nc3ncnn32)cc1OC (centres undefined)	none
CC(/C=C/c1ccccc1)NC(N)=O (centres undefined)	none
CC12CCC(C(=O)N3CCN(Cc4ccccc4)CC3)(OC1=O)C2(C)C (centres undefined)	none
CCOCCCn1c(=NC(C)=O)c(C(=O)OCC)cc2c(=O)n3ccccc3nc21	Fluor 339 460 2.92 (not shown: DPM-DC inhibit)
COC(=O)c1ccc(C(=O)OC)c(N)c1	Fluor 339 460 4 (not shown: DPM-DC inhibit)
O=C(Cc1ccc(F)cc1)Nc1c2c(nn1-c1cccc(Cl)c1)CS(=O)C2 (centres undefined)	none
CCOC(=O)N1CCC(NC(=O)c2cccc3c2C(=O)N(Cc2cccnc2)C3)CC1	none
CCOC(=O)c1nnn(-c2nonc2N)c1CSc1ccccn1	none
COc1ccc2cc(CN(CCCN3CCOCC3)Cc3nnnn3C3CCCCC3)c(=O)[nH]c2c1	none
CC1CCN(c2nc(-c3ccco3)c3c(c2C#N)CC(C)(C)OC3)CC1	Fluor 339 460 2.1 (not shown: DPM-DC inhibit)
CSc1ccccc1NC(=O)c1cc(-c2cccs2)on1	Fluor 339 460 2.3
O=C1CCCC2=C1C(c1ccncc1)c1c(nc(SCc3ccccc3Cl)[nH]c1=O)N2 (centres undefined)	Fluor 339 460 2.1
CC(=O)Oc1cc2oc(=O)cc(C)c2cc1OC(C)=O	Fluor 339 460 2.2 (not shown: DPM-DC inhibit)
O=S(=O)(Cc1ccccc1)N1CCC(c2nc(-c3cccs3)no2)CC1	Fluor 339 460 3.09
CN(C)c1ccc2c(O)cc(=O)n(C)c2c1	Fluor 339 460 2.3 (not shown: DPM-DC inhibit)
COC(=O)C1=CNC=C(C(=O)OC)C1c1ccc(Cl)cc1	Fluor 339 460 3.84 (not shown: DPM-DC inhibit)
C=CCn1c2ccccc2c2nnc(SCC(=O)NC(C(=O)OC)C(C)C)nc21 (centres undefined)	none
Cc1c(C(=O)N2CCN(c3ccc(C(F)(F)F)cn3)CC2)oc2ccccc12	none
COc1ccccc1NC(=O)COc1ccc(CO)cc1Cl	none
COC(=O)c1ccc(CSc2ncnc3c2nnn3-c2ccc(OC)cc2)o1	none
Oc1ccc(CN2CCCCC2)nc1-c1ccccc1	Fluor 339 460 3.3
CCOC(=O)c1ccc(Nc2cc(C)nc(N3CCOCC3)n2)cc1	Fluor 339 460 3
O=C(Nc1ccc2nsnc2c1)c1cccs1	none
CC1(C)CC2CC(C)(CN2C(=O)COC(=O)c2ccc(Cl)cc2N)C1 (centres undefined)	Fluor 339 460 4.2 (not shown: DPM-DC inhibit)
CN1C(=O)c2ccccc2C(C(=O)NCC2CCCO2)C1c1c[nH]c2ccccc12 (centres undefined)	none
COc1nc(-c2ccccc2)cc(-c2ccc(OC)c(OC)c2)n1	Fluor 339 460 2.17 (not shown: DPM-DC inhibit)
COc1ccc(S(=O)(=O)Nc2nnc(C)s2)cc1	PMK inhibit 30
O=C(NCC1CCS(=O)(=O)C1)Oc1ccccc1 (centres undefined)	none
CCC(C)C(=O)Nc1nnc(-c2cccs2)s1 (centres undefined)	Fluor 339 460 2.6
CC1(C)Cc2c(C#N)c(SCc3ccccc3)nc(N3CCOCC3)c2CO1	none
c1ccc(Cn2ncc3c2ncn2nc(-c4ccncc4)nc32)cc1	none
CCOC(=O)c1c(NC(=O)c2nn(CC)cc2Br)sc(C)c1C	Fluor 339 460 3.5 (not shown: DPM-DC inhibit)
Cc1cccn2c(=O)c3cc(C(=O)NCc4cccnc4)c(=N)n(C)c3nc12	none
COCCCNC(=O)c1c(N)n(/N=C/c2cccs2)c2nc3ccccc3nc12	Fluor 339 460 2.3 (not shown: DPM-DC inhibit)
O=c1cc(-c2ccco2)nc(-c2cccs2)o1	none
O=C(c1ccco1)N1CCN(C(=O)c2cnn3c(C(F)(F)F)cc(-c4cccs4)nc23)CC1	Fluor 339 460 3.6 (not shown: DPM-DC inhibit)
COc1cc2c(cc1NC(=O)CN(C)Cc1nc3ccccc3c(=O)[nH]1)oc1ccccc12	none
CCCCC(=O)Nc1ccc2oc(-c3ccncc3)nc2c1	Fluor 339 460 3.7 (not shown: DPM-DC inhibit)
CC(=O)Cc1nsc(NC(=O)c2cc(-c3ccccc3Cl)oc2C)n1	none
COc1ccc(CCN2CC(O)=C(c3nc4ccccc4c(=O)[nH]3)C2=N)cc1OC	Fluor 339 460 2.3 (not shown: DPM-DC inhibit)
Cc1nc(SC2C=CS(=O)(=O)C2)n[nH]1 (centres undefined)	PMK inhibit 11.0
Cc1cccn2c(=O)c3cc(C#N)c(=N)n(Cc4ccncc4)c3nc12	none
COc1ccc(CCNc2oc(-c3ccco3)nc2C#N)cc1	Fluor 339 460 2.4
O=c1[nH]c2cc3c(cc2cc1C(c1nnnn1CC1CCCO1)N1CCCC1)OCO3 (centres undefined)	Fluor 339 460 4.79 (not shown: DPM-DC inhibit)
COC(=O)CCn1nnc(-c2cccs2)n1	none

Screening results: PubChem BioAssay, SRMLSC
